EWS-Fli block: inhibitors of EWS/Fli oncoprotein transcriptional activity | AID 651661 | inhibition, % at 12.6 µM | 350,000 compounds, 0.67% hits | A673 NR0B1-luciferase reporter, viability-normalised;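 active = mean inhibition of at least 50% after viability correction, with every replicate also passing that limit; inconclusive = mean reaches 50% but only one of two replicates passes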;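 note: firefly luciferase signal divided by Alamar Blue viability fluorescence both relative to DMSO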
TWEAK Fn14 block: TWEAK-Fn14 signaling inhibition; TWEAK-stimulated Fn14 reporter cells, luciferase luminescence, 8 h; inhibition, % at 10 µM; AID 1159606; 360,000 compounds, 2% hits; in the data active = inhibition above about 50%
LGR2 inh: inhibitors of bursicon-induced Drosophila LGR2 receptor cAMP signaling; inhibition, % at 9.99 µM; AID 720647; HEK293 LGR2, CRE-luciferase, bursicon-stimulated, 4 h; 380,000 compounds, 0.35% hits;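 active = drop in luminescence signal, shown as inhibition above about 50% in the replicate tests, limit read from the data, passing the limit was not always enough; inconclusive = probably only some replicates passing the limit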;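 note: agonist challenge used bursicon conditioned medium at about half maximal strength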
TROY signal inh: inhibitors of TROY-dependent NF-kB signaling | Q293 LMP1-TROYcd NF-kB luciferase reporter, 4 h | AID 1347056 | 360,000 compounds, 0.98% hits | inhibition, % at 10 µM;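 active = compounds whose plate-normalised and pattern-corrected inhibition of the luciferase reporter signal at the single screening dose is 50% or more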
EBV LMP1 NFkB: inhibitors of Epstein-Barr LMP1-induced NF-kappaB reporter | LMP1-induced NF-kappaB luciferase reporter cells, luminescence | AID 504558 | inhibition, % at 12.5 µM | 350,000 compounds, 0.69% hits; in the data active = inhibition above about 41%; inconclusive = no clear call, values can overlap the other calls;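 note: 0% = neutral control wells and 100% = reference inhibitor control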
PAX8 reporter: inhibitors of PAX8 transcriptional activity in RMG-I cells; RMG-I TPO-luciferase reporter, SteadyGlo, 24 h; inhibition, % at 12.6 µM; 360,000 compounds, 1.2% hits; AID 652154;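 active = mean replicate inhibition at least 60% with every replicate also reaching 60%; inconclusive = only one of the two criteria is met; inactive = mean below 60% and not all replicates reaching 60%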;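 note: luciferase light reporting Pax8 driven TPO promoter activity; plate controls were median of neutral control wells for no effect and mitoxantrone controls for full effect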
* = called active by the depositor; ? = inconclusive; . = no result shown. In the library only some 3.2% were active in any assay of this set; here they are far more common.

SMILES	EWS-Fli block	TWEAK Fn14 block	LGR2 inh	TROY signal inh	EBV LMP1 NFkB	PAX8 reporter
C[C@@H]1CCCCO[C@@H](CN(C)Cc2ccc(Cl)c(Cl)c2)[C@H](C)CN([C@H](C)CO)C(=O)c2cc(NS(=O)(=O)c3ccc(F)cc3)ccc2O1	26.5	.	16.3	.	.	84.5*
O=C(c1ccc(F)cc1)N1C[C@H]2[C@@H](c3ccccc31)[C@@H](CO)N2C(=O)c1ccccc1	-1.1	.	18.9	.	.	-1.7
Cn1c(=NC(=O)C2CC2)sc2cccc(F)c21	-16.7	-6.9	-47.0	-61.6	59.8*	-10.9
CCOc1ccc(CCN2C(=S)N([C@@H](Cc3ccc(O)cc3)CN3CCCC3CN3C(=S)NC[C@@H]3Cc3ccc(O)cc3)C[C@@H]2CC(C)C)cc1 (some centres not stated)	26.9	45.4	.	2.1	13.6	53.8
O=c1c(-c2ccccc2Cl)coc2c(CN3CCCCC3)c(O)ccc12	-10.4	64.3*	11.0	2.9	-7.4	-6.9
CCCCn1c(=N)n(CC(=O)c2ccc(Br)s2)c2ccccc21	62.9*	-10.3	36.4	14.4	-70.1	71.5*
O=S(=O)(NCC[C@@H]1CC[C@H](NS(=O)(=O)c2ccccc2Cl)[C@H](CO)O1)c1ccc(F)cc1	4.2	.	8.4	.	.	8.9
Nc1c(C(=O)OCC2CCCO2)c2nc3ccccc3nc2n1C1CCCC1 (configuration not stated)	.	36.4	.	60.3*	1.6	.
COc1cccc(S(=O)(=O)Nc2ccc3c(c2)[C@@H]2C[C@H](CC(=O)NCc4ccc(Cl)cc4)O[C@H](CO)[C@@H]2O3)c1	9.4	.	8.7	.	.	18.4
COc1ccc(C(NC(=O)C2CCN(CCOc3ccc(Cl)cc3Cl)CC2)c2cccs2)cc1 (configuration not stated)	5.0	-4.1	.	50.9*	.	17.6
Cc1ccc(CNC(=O)C2CC(c3cc(C(F)(F)F)cc(C(F)(F)F)c3)=NO2)o1 (configuration not stated)	54.3*	2.9	2.1	-1.8	-3.9	0.9
C[C@@H]1CCCCO[C@@H](CN(C)C(=O)c2ccccc2)[C@H](C)CN([C@@H](C)CO)C(=O)c2cc(NC(=O)Cc3ccccc3)ccc2O1	2.9	.	3.4	.	.	3.2
C=CCN1C(c2cccc(C(F)(F)F)c2)=CS/C1=C(/C#N)c1nnc(N2CCOCC2)n1-c1ccccc1	8.5	1.8	13.7	13.2	7.6	-1.0
CCOC(=O)c1cccc2c1-c1ccccc1/C2=N/O	.	86.2*	.	50.3*	24.1	.
COc1ccc(-c2cc3ccc(F)cc3cn2)cc1	2.4	50.3*	62.8*	-15.3	-36.0	-123.1
O=C(N/C(=C/c1ccc(Cl)cc1)c1nc2ccccc2[nH]1)c1ccco1	.	-16.5	-17.5	-38.9	-28.9	10.0
COc1ccc(OCC(=O)NC(=S)N2CCCc3ccccc32)cc1	-57.6	55.0*	-16.0	37.1	0.3	.
O=C(O)CSc1ncnc2scc(-c3ccccc3)c12	4.0	12.1	12.2	22.2	-0.3	-14.3
COc1ccc(NC(=O)c2cccc(Oc3ccc([N+](=O)[O-])cc3Cl)c2)cc1	29.7	58.9*	8.0	23.6	10.7	12.1
C/C(=N\NC(=O)c1ccc(-c2ccccc2)cc1)C1C(=O)c2ccccc2C1=O	14.0	46.0	42.3	56.4*	8.1	4.0
CN(/N=C/c1cc([N+](=O)[O-])ccc1O)c1ccccc1	-25.4	-54.5	-51.8	-50.1	-7.5	-38.4
O=C(CCNc1ccc(F)cc1)c1cc2ccccc2o1	10.9	-15.6	-29.0	-56.2	-17.3	18.0
CN1CCN(C(=O)C[C@H]2CC[C@@H]3[C@H](COC[C@@H](O)CN3C(=O)Nc3ccc(Cl)cc3)O2)CC1	-59.6	.	-21.8	.	.	-41.9
OCC1OC(n2cnc3c(NCc4ccccc4O)ncnc32)C(O)C1O (configuration not stated)	-3.4	59.4*	18.2	17.3	37.6	109.1*
Cc1cc(NC(=O)C2CCCN2C(=O)Nc2cccc(Cl)c2)ccc1-n1cnnn1 (configuration not stated)	-1.1	54.8*	23.4	9.2	13.0	7.5
SMILES	EWS-Fli block	TWEAK Fn14 block	LGR2 inh	TROY signal inh	EBV LMP1 NFkB	PAX8 reporter
CCn1nnnc1SCC(=O)N1c2ccccc2Sc2ccccc21	.	63.2*	.	34.7	9.3	.
C[C@H]1CN([C@@H](C)CO)C(=O)c2cc(-c3cccc(C#N)c3)cnc2O[C@@H]1CN(C)Cc1ccc(F)cc1	5.5	.	7.3	.	.	.
O=[N+]([O-])c1ccc(N=Cc2ccc(Br)c([N+](=O)[O-])c2)cc1	18.9	4.8	-8.8	-12.7	-13.6	-3.9
Cn1c(=O)c2nc(NCc3ccccc3)cnc2n(C)c1=O	5.7	-27.4	5.1	-19.2	-1.5	.
CN1CCN(C(=S)Nc2ccc(Cl)c(Cl)c2)CC1	-0.2	1.8	8.7	4.3	5.3	126.2*
COc1cc(-c2csc(N3CCOCC3)n2)cc(OC)c1OC	.	-6.9	-11.0	-15.2	-3.8	.
CCS(=O)(=O)N1CCCCN2[C@@H](CO)[C@@H](c3ccc(C#Cc4ccccc4OC)cc3)[C@@H]2C1	.	.	18.3	.	.	-1.8
CC(=O)Nc1ccc(NC(=O)C(c2ccccc2)c2ccccc2)cc1	-0.8	-2.9	18.3	19.1	54.4*	-10.2
CC=Cc1ccc2n(c1=O)C[C@@H]1[C@@H](CO)[C@H](C(=O)NCC3CC3)N(C(=O)CC3CC3)[C@H]21 (mixture of isomers)	-8.8	.	15.2	.	.	-1.2
Cc1ccc(NC(=O)COc2cccc(C)c2C)cc1S(=O)(=O)N1CCCCCC1	12.9	21.3	1.8	29.1	10.6	.
CNC(=O)c1[nH]nc2c1CCc1ccccc1-2	-4.1	-8.8	-2.4	-13.2	-7.4	-17.0
O=C1C2C3C=CC(C4CC34)C2C(=O)N1/N=C/c1ccc([N+](=O)[O-])o1 (configuration not stated)	20.5	89.6*	25.9	20.2	-94.0	17.6
COc1ccc(CN(C)C[C@H]2OCCCC[C@@H](C)Oc3ccc(NS(=O)(=O)c4ccc(C)cc4)cc3C(=O)N([C@H](C)CO)C[C@H]2C)cc1	59.3*	.	4.1	.	.	-3.5
COc1ccc(CNc2nc3c(c(=O)n(Cc4ccc(Br)cc4)c(=O)n3C)n2C)cc1	.	15.6	.	34.1	26.8	84.4*
COCC#Cc1cnc2c(c1)C(=O)N([C@@H](C)CO)C[C@@H](C)[C@H](CN(C)C(=O)c1cccnc1)O2	-6.9	.	2.8	.	.	.

Screens: PubChem, several laboratories
